# Screening data as filed in PubChem BioAssay.
# VP16 counter: inhibits Gal4-VP16 luciferase reporter, ROR gamma counter-screen. Drosophila S2 Gal4-VP16 UAS-luciferase, luminescence, 20 h. Potency, µM (series often up to 53.6 µM), for the others: at the highest dose activity, negative = inhibition, usual class: inhibitors. 310,000 compounds, 3.5% hits;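 note: Gal4-VP16 expression switched on by copper sulfate through the metallothionein promoter; potency is the fitted concentration of half-maximal effect; % is set by controls: 0 for no effect and ±100 for the full control effect; nearly all actives have a fitted effect of over 50% in size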
# Giardia kill: kills Giardia lamblia. Giardia lamblia trophozoite viability. activity change, % at 7.66 µM, hits read low. 340,000 compounds, 0.15% hits; in the data active = activity change below about -80%; inconclusive = between about -30% and that limit;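 note: parasites exposed to compound for two days anaerobically before the ATP read; % is set by controls: 0 for no effect and ±100 for the full control effect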
#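 Luminescence from cellular ATP indicates surviving trophozoites (100 cells/well) following 48 hrs anaerobic compound treatment at 37 deg C; signal develops 15-30 min at room temperature.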
# a7 integrin act: activates integrin-mediated alleviation for muscular dystrophy | Potency, µM (highest dose often 38.3 µM), inactives show top-dose activation, actives largely listed as activators | AID 624291 | alpha7betagal myoblasts, beta-gal FDG fluorescence, 48 h | 350,000 compounds, 0.064% hits;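 note: potency is the fitted concentration of half-maximal effect; 100% = response of the positive control SU9516; nearly all actives have a fitted effect of over 60% in size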
#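 alpha7betagal+/- myoblasts (passage 13, 250/well) treated 48 h at 37C with compounds at 1:260 dilution of DMSO stock. Lysed, then beta-galactosidase activity read as FDG fluorescence (ex 480/em 540) after 30 min, with pre-read for autofluorescence.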
# RORgamma inh: inhibitors of mouse ROR gamma transcriptional activity | AID 2551 | P51450 | 310,000 compounds, 5.4% hits | Potency, µM (series often up to 53.6 µM), for inactives: top-dose activity change, negative = inhibition, actives largely listed as inhibitors | Drosophila S2 Gal4-RORgamma UAS-luciferase reporter, 20 h; note: potency is the fitted concentration of half-maximal effect; % is set by controls: 0 for no effect and ±100 for the full control effect; nearly all actives have a fitted effect of over 60% in size
# Target sequence (P51450 whole entry, looked up, the tested form may be a part): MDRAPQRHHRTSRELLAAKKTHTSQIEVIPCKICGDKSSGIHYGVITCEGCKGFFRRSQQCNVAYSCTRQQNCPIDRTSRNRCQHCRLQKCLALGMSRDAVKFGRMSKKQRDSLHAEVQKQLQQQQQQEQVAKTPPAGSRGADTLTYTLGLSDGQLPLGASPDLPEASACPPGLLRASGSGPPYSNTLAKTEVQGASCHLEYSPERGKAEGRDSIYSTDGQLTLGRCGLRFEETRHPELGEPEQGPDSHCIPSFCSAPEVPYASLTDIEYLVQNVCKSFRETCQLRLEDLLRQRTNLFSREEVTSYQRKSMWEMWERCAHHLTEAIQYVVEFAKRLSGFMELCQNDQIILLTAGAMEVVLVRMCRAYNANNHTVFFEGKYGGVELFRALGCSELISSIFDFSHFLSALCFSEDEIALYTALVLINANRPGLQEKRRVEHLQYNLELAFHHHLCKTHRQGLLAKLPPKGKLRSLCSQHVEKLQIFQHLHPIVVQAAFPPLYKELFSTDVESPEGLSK
#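 Luminescence from a UAS-regulated Photinus luciferase reporter in stably transfected Drosophila Schneider cells is measured; decreased signal marks ROR gamma inhibition. Fusion expression is induced by 700 uM copper sulfate for 20 hr.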
# ERG-DNA inh: inhibitors of human ERG Ets domain-DNA interaction; P11308; fluorescence polarization, His-ERG Ets domain / labelled DNA; Potency, µM (highest dose often 76.9 µM), for inactives: at the highest dose FP activity, negative = inhibition, hits mostly inhibitors; 370,000 compounds, 0.028% hits; AID 624246; active = well fitted inhibition curve with a large enough effect in the polarisation, with a control signal flat; inconclusive = small, poorly fitted or top-dose-only effect, or effect the other way, or a change in a side signal; inactive = no such curve, though single readings can be large or run the other way; the % refers to the polarisation;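 note: polarization taken with two DNA probes labelled with fluorescein and Texas red; potency is the fitted concentration of half-maximal effect; % of control where 0% means no effect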
#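 His-tagged ERG Ets domain (1 uM in the protein solution; 300mM KCl, 50mM Tris-HCl, 1mM EDTA, 1mM DTT, pH 7.5) received compound, then a probe mix of 5 nM fluorescein-DNA and 100nM Texas-615-DNA. Fluorescence polarization was read for both dyes.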
# An asterisk follows results filed as active; u = inconclusive; x = not tested or not shown; [ ] = another dose, or the depositor's remark. The entries come from a sample that favours hits as a whole. Unless noted, calls come from the whole dose curve; as a rule, active = well fitted curve in the direction sought with a large enough effect; inconclusive = small, poorly fitted or top-dose-only effect, or another doubt; inactive = no such curve, though single readings can be large; an effect the other way counts as inactive or inconclusive.
SMILES,VP16 counter,Giardia kill,a7 integrin act,RORgamma inh,ERG-DNA inh
O=C(OCc1nc2scc(-c3ccccc3)c2c(=O)[nH]1)c1cc(Cl)ccc1[N+](=O)[O-],u,32,19%,11µM*,6%
O=C(N/N=C/c1cc(Br)ccc1O)C(c1ccncc1)N1CCOCC1 (centres undefined),16µM*,-5,-23%,5µM*,x
COc1cc2c(cc1NC(=O)CSc1ccc(C)cc1)oc1ccccc12,-13%,0,-1%,u,9%
CCN(CC(=O)NC(=O)NCc1ccco1)Cc1nc2ccccc2c(=O)[nH]1,1.1µM*,4,0%,0.56µM*,6%
S=C(Nc1cc(Cl)cc(Cl)c1)NC1CCN(Cc2ccccc2)CC1,u,u,-40%,u,7%
Oc1ccc(/C=N/Nc2nc(-c3cccnc3)nc3ccccc23)c(O)c1,11µM*,-3,7%,u,u
O=C(O)c1ccc(N/N=C/c2cc3cc4c(cc3nc2Cl)OCCO4)cc1,4µM*,-88*,12%,2.5µM*,23%
Nc1ccc(-c2cnc(-c3ccc(N)cc3)nc2)cc1,-3%,u,6%,-1%[10 µM],3%
O=c1cc(CN2CCN(c3cccc(C(F)(F)F)c3)CC2)nc2sccn12,-16%,-13,-3%,23%,-3%
COC(=O)c1ccc(/C=N/Nc2nc(-c3ccccc3)cs2)cc1,-11%,2,-5%,-22%,3%
O=C(CSc1nc(-c2ccc(F)cc2)[nH]c1-c1ccccc1)NCC1CCCO1 (centres undefined),x,x,x,x,7%
COc1cccc2c1C(=O)c1c(O)c3c(c(O)c1C2=O)C[C@@](O)(C(=O)CO)C[C@@H]3OC1CC(N)C(O)C(C)O1 (some centres undefined),10µM*,-11,-56%,-40%[10 µM],u
CC(=O)c1cc(C(=O)Nc2cc(C)cc(C)c2)c2ccccn12,x,x,x,x,6%
O=C1CS/C(=N/N=C/c2cccs2)N1,u,11,-7%,0.56µM*,13%
O=C1OC(=O)c2c(Cl)c(Cl)c(Cl)c(Cl)c21,-2%,x,x,-9%,x
CCCCCCCCCCCCC/C=C/[C@@H](O)[C@H](CO)NC(=O)CCCCCCCCCCCCCCC,-22%,x,x,-15%,x
CCSc1nnc2c(n1)OC(c1ccc(OC)cc1OC)N(C(C)=O)c1ccccc1-2 (centres undefined),x,x,x,x,1%
Cc1sc2nc(CN(C(=O)NC3CCCCC3)C3CCCC3)[nH]c(=O)c2c1C,14µM*,-4,-28%,8.9µM*,0%
ICCc1ccccc1,8%,x,x,-1%,x
COC(=O)C1=C(C)NC(C)=C(C(=O)OCC2CCCO2)C1c1cccc(Br)c1 (centres undefined),-11%,25,10%,13%,2%
COc1ccc(NC(=S)Nc2cc(C)cc(C)n2)cc1OC,u,3,20%,46%,x
CC(C)CC(=O)/C=C/n1c(=S)oc2ccccc21,11µM*,-8,-64%,-96%,-3%
O=C(NC(=S)Nc1cccc(Cl)c1N1CCCCC1)c1ccco1,7.1µM*,-10,-1%,4µM*,0%
CCc1nnc(NC(=O)c2nc(SCc3ccccc3F)ncc2Cl)s1,x,x,x,x,-1%
CCC(CC)C(=O)Nc1cccc(-c2nc3ncccn3c2C)c1,x,x,x,x,0%
SMILES,VP16 counter,Giardia kill,a7 integrin act,RORgamma inh,ERG-DNA inh
CC(C)N(C(=O)CSc1nc2ccccc2n1-c1ccccc1)C(C)C,u,5,-4%,11µM*,-10%
O=C(NC(=S)NCc1nc2ccccc2[nH]1)c1ccccc1F,1%,4,-12%,-32%,-10%
CN1C(=O)CC2(C=CC(=O)C=C2OC(=O)c2ccccc2)c2ccccc21 (centres undefined),-13%,51,x,5%,x
Cc1cc(/C=N/NC(N)=S)c(C)n1-c1ccc(Cl)cc1,1.1µM*,10,0%,0.45µM*,10%
C[C@@H]1CN([C@H](C)CO)C(=O)CCCn2cc(nn2)CO[C@H]1CN(C)C(=O)Nc1ccc(-c2cccs2)cc1,x,x,22%,x,x
CS(=O)(=O)c1ccc(C(=O)OCC(=O)NC(=O)C2CCCCC2)cc1[N+](=O)[O-],u,6,-23%,11µM*,23%
Cc1cn(C)c(CC(=O)Nc2ccc(F)cc2Cl)c1C(=O)O,x,x,x,x,-1%
Cc1ccc(C(=O)Nc2ncc(Cc3ccccc3)s2)o1,u,u,-3%,11µM*,4%
O=C(NC1=NCCS1)c1ccc([N+](=O)[O-])cc1Cl,0%,-23,1%,-41%,-9%
COc1ccc(C(=O)Nc2ccc3nc4c(c(Nc5ccccc5OC)c3c2)CCCC4)c(OC)c1,x,x,x,x,-1%
CCCCCCC(=O)N1C/C=C\C(c2ccc(OC)cc2)N(Cc2ccc(F)cc2)C(=O)C1Cc1ccccc1 (centres undefined),u,13,x,-40%,x
Cc1ccccc1NC(=S)NC(=O)COc1ccccc1C,u,-6,-10%,13µM*,9%
COc1ccc(NC(=S)NCCSc2ccc(C)cc2)c(OC)c1,x,-5,-15%,x,-5%
COCCNC(=S)N/N=C(\C)c1ccc(OC)cc1,1.3µM*,0,-16%,0.63µM*,6%
CCOC(=O)c1cnc2ccccc2c1Nc1ccc2c(c1)OCCO2,u,-11,16%,11µM*,-3%
CCOc1cc(/C=N/N=C(N)N)ccc1OCc1ccc(Cl)cc1,8.9µM*,-3,-60%,u,4%
Cc1ccc(O/C=C2/Nn3c(nnc3-c3cc(-c4ccccc4)n[nH]3)S2)cc1,x,15,x,x,x
Cc1ccc(Cn2c(=N)n(CC(=O)c3ccccc3)c3ccccc32)cc1,14µM*,-8,-33%,13µM*,-4%
COC(=O)c1c(/N=C/NOCc2ccc(Cl)cc2)sc2c1CCN(c1ncc(C(F)(F)F)cc1Cl)C2,11%,21,-10%,-3%,-9%
Cc1cc(N2CCOCC2)n2ncc(-c3ccccc3)c2n1,13µM*,u,-8%,u,7%
CCCCCCC(=O)Cc1cc(OC)c(OC)cc1/C=C(/C(C)=O)C(=O)OC,-3%[10 µM],x,x,-7%[10 µM],x
O=C(NC(=S)N1CCOCC1)c1ccc([N+](=O)[O-])cc1,2.2µM*,22,21%,1.4µM*,x
N#Cc1nccnc1S(=O)(=O)c1cccs1,3.5µM*,8,-38%,3.2µM*,-7%
O[C@@H]1CN(CC2CCCCC2)[C@@H](c2ccccc2)C[C@H]1n1cc(-c2ccc(F)cc2)nn1,x,x,-60%,x,x
COc1cccc(N2CCN(C(=S)Nc3ccccc3)CC2)c1,u,11,4%,-13%[1.91 µM],5%
SMILES,VP16 counter,Giardia kill,a7 integrin act,RORgamma inh,ERG-DNA inh
CCC(Oc1ccccc1)C(=O)Nc1ccc(OCc2cc(=O)n3ccc(C)cc3n2)cc1 (centres undefined),x,x,x,x,2%
COc1ccc(Cn2c(=O)[nH]c3cc(C(=O)NCCC(C)C)ccc3c2=O)cc1,x,x,x,x,0%
N#Cc1cc2c([nH]c1=S)CCCCCC2,16µM*,1,20%,7.1µM*,x
COc1ccccc1N1C(=O)c2ccc(C(=O)Nc3ccc(F)cc3)cc2C1=O,16µM*,7,9%,-40%,-6%
CS[C@@H]1SC[C@H]2C(=O)N(C)C(C(C)C)C(=O)OC[C@@H](NC(=O)c3cnc4ccccc4n3)C(=O)N[C@@H](C)C(=O)N(C)[C@H]1C(=O)N(C)C(C(C)C)C(=O)OC[C@@H](NC(=O)c1cnc3ccccc3n1)C(=O)N[C@@H](C)C(=O)N2C (some centres undefined),-1%,x,x,0.04µM*,x
Cc1cccc(NC(=O)C2CCCN(C(=O)NC3CCCCC3)C2)c1C (centres undefined),0%,-4,2%,13%,4%
CCN(CC)S(=O)(=O)c1ccc(C)c(N=C=S)c1,6%,-11,4%,19%,5%
